Sampled rows, rich in hits. Any-hit rate of the full collection: about 2.8%.
PI5P4Ka inh: qHTS for Inhibitors of phosphatidylinositol 5-phosphate 4-kinase (PI5P4K); Phosphatidylinositol 5-phosphate 4-kinase type-2 alpha (Homo sapiens), P48426; PI5P4Kalpha enzyme, ADP-Glo luminescence, 60 min; active compounds read low; max response, %; 330,000 compounds, 1.2% hits; active = max response of -50% or lower; inconclusive = between -30% and -50%; inactive = -30% or higher; also: value at the top dose of about 77 µM
Target sequence (P48426 whole entry, looked up): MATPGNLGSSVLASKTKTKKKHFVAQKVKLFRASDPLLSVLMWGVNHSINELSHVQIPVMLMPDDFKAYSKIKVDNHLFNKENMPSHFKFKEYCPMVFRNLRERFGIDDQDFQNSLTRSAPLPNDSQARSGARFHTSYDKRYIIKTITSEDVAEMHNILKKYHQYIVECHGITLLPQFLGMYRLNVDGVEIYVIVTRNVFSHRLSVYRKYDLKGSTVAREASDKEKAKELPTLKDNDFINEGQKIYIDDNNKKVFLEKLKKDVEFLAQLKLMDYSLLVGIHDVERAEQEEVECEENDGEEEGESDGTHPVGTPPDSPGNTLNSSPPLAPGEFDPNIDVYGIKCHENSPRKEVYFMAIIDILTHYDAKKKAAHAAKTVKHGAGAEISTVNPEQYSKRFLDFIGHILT
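Luminescence from ADP-Glo served as readout of PI5P4Kalpha activity in a qHTS format. Reaction: enzyme, substrate, compound, ATP at 5 microM final, 60 min at RT.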
WRN inhibitor: qHTS for Inhibitors of WRN Helicase; WRN helicase unwinding, fluorescent forked duplex, kinetic; Potency, µM (series often up to 114 µM), most hits filed as inhibitors; 360,000 compounds, 0.46% hits; also: nearly all actives have a fitted effect of over 55% in size
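Fluorescence dequenching readout, ex 525 nm/em 598 nm, kinetic mode: forked duplex DNA (100 nM final) with adjacent fluorophore and quencher unwound by WRN (20 nM final) with 2 mM ATP. Compound preincubation 15 min, room temperature.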
Pol kappa inh: qHTS for Inhibitors of Polymerase Kappa; DNA polymerase kappa (Homo sapiens), Q9UBT6; purified Pol kappa, fluorescent DNA synthesis assay, 10 min; Potency, µM (series often up to 107 µM), hits mostly inhibitors; 400,000 compounds, 0.53% hits
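Inhibition of 10 nM Pol kappa is measured by a fluorescent read-out at 0 and 10 min following addition of 50 nM substrate (final), with a 15-min room-temperature compound preincubation.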
Pol beta inh: qHTS Assay for Inhibitors of DNA Polymerase Beta. P06746. Pol beta primer extension/strand displacement, fluorescence kinetic. Potency, µM (titrated, usually from 114 µM), actives largely listed as inhibitors. 340,000 compounds, 1.3% hits
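Pol beta (10 nM) was preincubated with compound for 15 min at room temperature. The reaction was then started with 50 nM substrate and read immediately and after a further 10 min at room temperature.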
POLH inh: qHTS for Inhibitors of Polymerase Eta | DNA polymerase eta (Homo sapiens), Q9Y253 | recombinant Pol eta, fluorescent DNA replication assay | Potency, µM (titrated, usually from 114 µM), usual class: inhibitors | 390,000 compounds, 1.2% hits
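Pol eta at 10 nM preincubated with compounds 15 min at room temperature; reaction started with fluorescent substrate (50 nM final) and read kinetically at 0 and 10 min.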
POLI inh: qHTS for Inhibitors of Polymerase Iota. DNA polymerase iota (Homo sapiens), Q9UNA4. Pol iota fluorescent replication assay, 10 min. Potency, µM (highest dose often 115 µM), actives largely listed as inhibitors. 390,000 compounds, 1% hits. AID 588590, 2011
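Fluorescent replication assay read twice, at 0 min and 10 min after adding 50 nM (final) substrate. Enzyme (10 nM) and compounds were first incubated 15 min at room temperature; enzyme-free buffer wells were negative controls.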
Each line names hits and unclear results; the compound was inactive in the other large screens; ! = a repeat was not active. Unless noted, calls follow the shape of the dose curve; as a rule, active = well fitted curve in the direction sought with a large enough effect; inconclusive = small, poorly fitted or top-dose-only effect, or another doubt; inactive = no such curve, though single readings can be large; an effect the other way counts as inactive or inconclusive.

COc1cc(C(c2c(C)[nH][nH]c2=O)c2c(C)[nH][nH]c2=O)ccc1OS(=O)(=O)c1ccc(C)cc1	POLI inh 3.55µM
S=c1[nH]nc(-c2cc(-c3ccccc3)n[nH]2)n1/N=C/c1ccc(Cl)c(Cl)c1	WRN inhibitor 35µM, Pol kappa inh inconclusive, Pol beta inh 22µM, POLH inh inconclusive, POLI inh inconclusive
CC(=O)Nc1cc(N=Cc2ccc(O)cc2O)c(Cl)cc1Cl	PI5P4Ka inh inconclusive, POLH inh 45µM, POLI inh inconclusive
CCC(C)[C@H](NC(=O)[C@@H]1Cc2c([nH]c3ccccc23)C2c3ccccc3C(=O)N21)C(=O)N1CCC[C@@H]1C(=O)O (stereo partly specified)	none
CC(=O)C1=C(c2ccccc2)NC(=O)NC1c1ccc(O)c(O)c1 (stereo unspecified)	Pol kappa inh 79µM, Pol beta inh 4µM, POLH inh inconclusive, POLI inh 40µM
N#Cc1ccc(NC(=O)COc2ccccc2C(=O)Nc2ccccc2)cc1	none (no result: PI5P4Ka inh, WRN inhibitor, Pol beta inh, POLH inh)
Oc1[nH]c2ccccc2c1N=NC(=S)N1CCOCC1	none
COc1cc(C(=O)Nc2ccc3c(c2)C(=O)c2ccccc2C3=O)cc(OC)c1OC	Pol beta inh inconclusive, POLH inh inconclusive
CCOC(=O)N1CCN(c2cc(=O)n(-c3cccc(C)c3)c(=O)[nH]2)CC1	none
O=C(Nc1ccc2oc(-c3ccc(Cl)c(Cl)c3)nc2c1)c1ncn[nH]1	PI5P4Ka inh inconclusive, Pol kappa inh inconclusive, Pol beta inh 11µM, POLH inh inconclusive, POLI inh inconclusive
Cc1[nH][nH]c(=O)c1C(c1c(C)[nH][nH]c1=O)c1cn(C)c2ccccc12	POLI inh 2.5µM
O=C(Nc1ccc2oc(-c3ccccc3)nc2c1)c1cc(-n2cnnc2)ccc1Cl	Pol beta inh inconclusive, POLI inh 35.5µM
Cc1csc(NC(=O)CSc2nc(C(C)C)nc3ccccc23)n1	none
CCOCCc1nnc(NC(=O)C(=O)c2cc(C)n(-c3ccc(C)c(C)c3)c2C)s1	none (no result: PI5P4Ka inh, WRN inhibitor)
C#CCOCCOCCOCCNc1nc(N2CCN(C(=O)[C@H]([C@@H](C)CC)n3cc([C@@H](N)CC(C)C)nn3)CC2)nc(N2CCN(C(=O)[C@H](Cc3cc4ccccc4[nH]3)n3cc([C@@H](N)Cc4ccc(O)cc4)nn3)CC2)n1	POLI inh inconclusive
COc1cccc(NC(=O)Cn2nnc(C(=O)NCCc3ccccc3)c2N)c1	Pol beta inh inconclusive, POLI inh 31.6µM
Cc1ccc2nc(-c3ccc(N=Nc4cc(S(=O)(=O)O)c5ccccc5c4O)cc3)sc2c1S(=O)(=O)O	Pol kappa inh 20µM, POLI inh 25µM (no result: PI5P4Ka inh, WRN inhibitor, Pol beta inh, POLH inh)
Cc1ccc2cc(CN(c3cccc(C)c3C)S(=O)(=O)c3ccccc3)c(=O)[nH]c2c1	none
CCc1nc2ccc(C(=O)NCCOc3ccc(OC)cc3)cn2c1N(C=O)Cc1ccc(OC)cc1	none (no result: Pol kappa inh, Pol beta inh, POLH inh, POLI inh)
CCOc1ccc(NC(=O)N2CCOc3ccccc32)cc1	none (no result: PI5P4Ka inh, WRN inhibitor)
O=C(c1cc(-c2ccccc2)on1)N1CCCc2ccccc21	none
O=C(COc1ccc(/C=N/NS(=O)(=O)c2ccccc2)cc1)Nc1ccccc1	none
COc1cccc(-c2nnc(NC(=O)Cc3cccs3)s2)c1	PI5P4Ka inh inconclusive, Pol beta inh 20µM, POLH inh inconclusive
CCc1cccc(CC)c1NC(=O)CN(C)S(=O)(=O)c1ccc2c(c1)n(C)c(=O)c(=O)n2C	none (no result: PI5P4Ka inh, WRN inhibitor)
COc1c(Br)cc(/C=N/n2c(-c3ccccc3)n[nH]c2=S)c(O)c1Br	PI5P4Ka inh -55.1, WRN inhibitor inconclusive, Pol kappa inh 2µM, Pol beta inh 3.55µM, POLH inh 79.4µM, POLI inh inconclusive
Cc1n[nH]c(=S)n1/N=C/c1ccc(OCc2ccc(Cl)cc2)cc1	PI5P4Ka inh -55
Cc1ccc(/C=C2/SC(=O)NC2=S)o1	PI5P4Ka inh -93, WRN inhibitor 40µM, Pol kappa inh 18µM, Pol beta inh 20µM, POLH inh 8.9µM, POLI inh 7.1µM
Cc1cc(C(=O)CSc2nnc(-c3ccco3)o2)c(C)n1Cc1ccco1	WRN inhibitor inconclusive, Pol beta inh 45µM, POLH inh inconclusive, POLI inh inconclusive
CCC(C(=O)Nc1cccnc1Cl)c1ccccc1 (stereo unspecified)	none
Cc1cc(Cl)ccc1OCC(=O)Nc1cccc(-c2nc3ccccc3o2)c1	none (no result: PI5P4Ka inh, WRN inhibitor, Pol beta inh, POLH inh)
COc1ccccc1C(=O)N1CCC(c2c[nH]c3ccccc23)(c2c[nH]c3ccccc23)CC1	none (no result: PI5P4Ka inh, WRN inhibitor)
Cc1ccc(C)n1N1C(=O)/C(=C\c2ccc(Cl)cc2)SC1=S	POLI inh inconclusive
COc1cc(Cl)cc(C(c2c(C(=O)O)[nH]c3ccccc23)c2c(C(=O)O)[nH]c3ccccc23)c1O	Pol kappa inh inconclusive, Pol beta inh 89µM, POLH inh inconclusive, POLI inh inconclusive
CN(C)CCN(Cc1ccccc1)S(=O)(=O)c1ccc(-c2cc(C(F)(F)F)on2)s1	none (no result: PI5P4Ka inh, WRN inhibitor)
COc1cccc(NC(=O)COC(=O)C2CC3CCCC(C2)C3=O)c1 (stereo unspecified)	none (no result: Pol beta inh)
O=C(N/N=C/c1ccc(Cl)cc1)c1ccc2c(c1)OCO2	Pol beta inh 35µM, POLI inh 79µM
C/C(=N\NC(=O)c1ccc(CSc2nc(C)cc(C)n2)cc1)c1ccco1	Pol beta inh 56.2µM
Cc1c(CCC(=O)N2CCC(C(=O)O)(c3ccccc3)CC2)c(=O)oc2cc3oc4c(c3cc12)CCCC4	none
C(=C\c1ccccc1)/CN1CCN(C(c2ccnc3ccccc23)c2nnnn2C2CCCC2)CC1 (stereo unspecified)	none (no result: Pol kappa inh, Pol beta inh, POLH inh, POLI inh)
CCCCN1CCC2C=CCC(C(=O)O)C2C1=O (stereo unspecified)	none (no result: PI5P4Ka inh, WRN inhibitor, Pol beta inh, POLH inh)
CCn1nc([N+](=O)[O-])c2c(-c3nc4ccccc4o3)c(N)n(CCCOC)c2c1=O	WRN inhibitor 31.6µM, Pol beta inh inconclusive, POLH inh inconclusive
O=C1NC(=Nc2ccccc2)S/C1=C\c1cccnc1	PI5P4Ka inh inconclusive
Cc1cc(N2C(=O)C(O)=C(C(=O)c3cc4ccccc4o3)C2c2ccc(Cl)cc2)no1 (stereo unspecified)	PI5P4Ka inh -72.4
Cc1ccc(C(=O)c2cn(Cc3ccc(F)cc3)c3nc(C)ccc3c2=O)cc1	POLI inh 79.4µM (no result: PI5P4Ka inh, WRN inhibitor)
COc1ccc(NC(=O)CCS(=O)(=O)c2ccc(Br)s2)cc1	Pol kappa inh inconclusive, Pol beta inh 32µM, POLH inh 50µM, POLI inh inconclusive
CCN(CC)c1ccc(C=C2C(=O)OC3(CCCCC3)OC2=O)cc1	WRN inhibitor 50µM, POLI inh inconclusive
O=S(=O)(O)c1cccc2cccc(Nc3ccccc3)c12	PI5P4Ka inh inconclusive, Pol kappa inh inconclusive, POLH inh 20µM, POLI inh 28.2µM (no result: Pol beta inh)
Cc1cc(C)nc(N/N=C/c2sccc2C)n1	PI5P4Ka inh -53
Cc1ccc(S(=O)(=O)N2CN(CC3CCCO3)c3nc4ccccc4nc32)c(C)c1 (stereo unspecified)	POLI inh 71µM
COc1ccc(S(=O)(=O)N2CCN(C(=O)CCCN3C(=O)NC4(CCCC4)C3=O)CC2)cc1	none (no result: Pol beta inh)
COC(=O)c1cc2ccccc2c(-c2c(O)ccc3ccccc23)c1O	none
O=C(O)c1ccc(-c2nc(-c3ccccc3)c(-c3ccccc3)[nH]2)cc1	WRN inhibitor 40µM

Bioassay records as filed in PubChem.
